# According to ChEMBL document CHEMBL4513216, “Probing the Open Global Health Chemical Diversity Library for Multistage-Active Starting Points for Next-Generation Antimalarials” (ACS Infect Dis, 2020):
# Screen size: about 69,000 compounds; about 8,600 (12%) showed an effect of 50% or more. Shown is part of a subset that was picked to be rich in strong results.
# System: Plasmodium berghei
# Assay: Screen against P. berghei liver stage (PbLuc), transformed with Luciferase, at 10uM
# Format: functional, HepG2
# Settings: tested at 10 uM
row,SMILES,INHIBITION
1,O=C(c1ccc(F)cc1)N1C[C@@H]2CCN(c3cccnc3)C[C@@H]2C1,43.9%
2,N#Cc1cccc(OCCN2CCOC(Cn3cccn3)C2)c1 (stereo not given),0.411%
3,O=C(O)Cc1cccc(-n2ccnc2-c2ccc(Cl)s2)c1,53.3%
4,CN1C(=O)C2(CCN(S(=O)(=O)C3CC3)CC2)c2ccccc21,-3.51%
5,O=C(O)c1ccccc1-c1ccc(CN2CCC(CO)CC2)cn1,9.98%
6,CC(C)N1CC2(CCC1=O)CCN(c1ccnc3ccccc13)CC2,20.5%
7,CCOc1ccnc(N2CCN(Cc3ncccc3C)CC2)n1,27.9%
8,Cc1noc(C)c1CNC(=O)N(C1CC1)C(C)c1ccco1 (stereo not given),79.1%
9,CCOCCN(CCOCC)c1nc(C)nc2sccc12,69.7%
10,COc1ccc2c(c1)CC(NCCCn1nc(C)nc1C)CC2 (stereo not given),15.8%
11,CN(Cc1cnccn1)S(=O)(=O)N1CCCC1c1ccco1 (stereo not given),4.3%
12,CCc1nc(CCNC(=O)Nc2ccc(C(=O)NC)cc2)cs1,57.7%
13,CCCNC(=O)C(C)n1nc(-c2ccc(C)o2)cc(N)c1=O (stereo not given),31.6%
14,Fc1cnc(N2CCCC3(COCCN(c4nccs4)C3)C2)nc1 (stereo not given),29.4%
15,CC(C)Cc1nc(-c2ccnc(N3CCNCC3)n2)no1,31.2%
16,CCN1CCC2(CC1)CC(NCc1cccc(C)n1)c1ccccc1O2 (stereo not given),-4.88%
17,Cc1c(Cl)cc(C(=O)NCCc2ncnn2C)cc1Cl,42%
18,CCC1=NC2(CCC(C(=O)Nc3ccc(F)cc3)CC2)C(=O)N1C (stereo not given),42.4%
19,COc1ccc(C)c(NC(=O)NCc2cccc(N(C)C)n2)c1,-35.2%
20,Cc1noc2nc3c(c(C(=O)/N=c4\[nH]ncs4)c12)CCC3,32.8%
21,CN1CCN(C2COC3(CCN(CC4CC4)CC3)C2)CC1 (stereo not given),-30.1%
22,CS(=O)(=O)N1CCC(c2nc3ccc(-c4cccc(F)c4)cn3n2)CC1,58.3%

row,SMILES,INHIBITION
1,c1ccc(CN2CCC3(CC2)CCN(Cc2cccs2)C3)nc1,-4.27%
2,O=c1c2c[nH]c(N3CCOCC3)nc-2cn1Cc1cccc(F)c1,33.4%
3,CCOc1ccc(NC(=O)C2OC(c3cccs3)=NN2C(C)=O)cc1 (stereo not given),11.5%
4,COc1c(CNCCc2c[nH]c3ccccc23)c(C(C)C)nn1C,22.5%
5,CC(C)(C)OC(=O)NC1CCCN(Cc2cccs2)C1 (stereo not given),16.5%
6,O=C(C1CC=CC1)N1C[C@@H](OCc2cccnc2)[C@H]2OCCC[C@H]21,0.72%
7,CCC(O)CN1CCN(C(=O)CCSC)CC1 (stereo not given),68.2%
8,CCOc1cc(C)nc(N2CCN(C(=O)c3csnn3)CC2)n1,33.8%
9,CCOC(=O)[C@@H]1[C@@H](c2ccccc2)CN2CCNC[C@H]12,50.2%
10,Cc1cccc(-c2nccnc2C2CCCN(C)C2)c1C (stereo not given),35.2%
11,CCNC(=O)N(C)C1CCCc2nc(C)sc21 (stereo not given),64.9%
12,CN(C)C1CCN(C(=O)c2ccnn2-c2ccc3ccccn23)CC1,4.98%
13,CCN1CC(C(=O)N2CCc3cc(C(N)=O)n(C)c3C2)CC1=O (stereo not given),32.2%
14,c1csc(N2CCN(Cc3cc4n(n3)CCNC4)CC2)n1,-90.8%
15,COCC(=O)N1CCN(S(=O)(=O)c2ccccc2)[C@H]2CS(=O)(=O)C[C@H]21,25.8%
16,Cc1ccc(CN2CCN(C3CCSCC3)CC2CCO)o1 (stereo not given),48%
17,Cc1nn(-c2ccccc2)nc1C(=O)NCC(c1ccsc1)N(C)C (stereo not given),57.2%
18,CC1CN(CC(=O)N2CCOCC2)CCN1Cc1nccn1C (stereo not given),20.915%
19,O=C(NCC1CC1)C1CN(Cc2ccncc2)Cc2ccnn2C1 (stereo not given),-2.35%
20,CNc1nc(C2CCCCN2C(=O)C(C)(C)OC)nc2c1CN(C)CC2 (stereo not given),38.2%
21,c1cc(-c2nc(C3CCN(Cc4ccsc4)CC3)no2)ccn1,50.8%
22,CCc1nnc2n1CCN(CC(=O)N(CC)C1=CCCCC1)C2,24.6%

row,SMILES,INHIBITION
1,O=C(NCCCO)c1cc(-c2cc[nH]n2)n2ccccc12,15.4%
2,CCc1ccc(CN(CCN(C)C)Cc2ccc(C)s2)nc1,22%
3,O=C(NCc1ccc(Cl)cc1)C1CCCN(c2ccc3nncn3n2)C1 (stereo not given),15.7%
4,Cc1cc(C)n(CC2CCCN2C(=O)c2cccc3c2OCCO3)n1 (stereo not given),10.85%
5,O=C(c1ccccc1)N1CCO[C@@H]2CN(c3ncccn3)C[C@@H]2C1,48.2%
6,CCOC(=O)CNC(=O)NCc1cccn1Cc1ccccc1F,56.5%
7,CCc1nccn1CC1CCCN1S(=O)(=O)N1CCCOCC1 (stereo not given),-9.39%
8,CCN(CC)S(=O)(=O)c1ccc(C(F)(F)F)cc1C#N,27.6%
9,CCN1CCO[C@@H]2CN(C(=O)COC3CCCC3)C[C@@H]2C1,0.804%
10,OC1CCN(c2ccnc(NCCN3CCc4ccccc4C3)n2)C1 (stereo not given),8.38%
11,CCc1nnc(CNC2CCc3nc(C(C)C)nn3C2)o1 (stereo not given),-19.4%
12,O=S(=O)(NCC(O)c1ccoc1)c1ccc(Cl)s1 (stereo not given),46.1%
13,COc1ccccc1CN(CC1CCCO1)C(=O)c1cc(C)n[nH]1 (stereo not given),-11.3%
14,Cc1csc(C2NC3(CCCC3)C(=O)N2CC2CC2)n1 (stereo not given),43.5%
15,c1c[nH]c(CN2CCCC(Cc3ccc(NC4CCCC4)nn3)C2)n1 (stereo not given),-3.02%
16,Cc1ccc(S(=O)(=O)N2CCN(CCCn3ccnc3)CC2)cc1,81%
17,O=C(CCc1nc(-c2ccsc2)no1)NCC1CCN(C2CC2)C1 (stereo not given),69%
18,Cc1cnn(CCNCC(O)COc2ccc(Cl)cc2)c1 (stereo not given),45.8%
19,CNC(=O)c1cccnc1N1CCN(Cc2ccccc2)C(CCO)C1 (stereo not given),3.17%
20,COc1ccccc1OCCNC(=O)N1CCC(n2cncn2)CC1,3.15%
21,Cc1ccccc1-c1csc2c(=O)[nH]c(N3CCCC(C(=O)O)C3)nc12 (stereo not given),52.5%
22,O=C(c1cccc(Cl)c1)N1CCCn2c(CN3CCCCC3)nnc2C1,55.2%

row,SMILES,INHIBITION
1,O=c1c(S(=O)(=O)N2CCCC2)cccn1Cc1ccc(F)cc1Cl,24.2%
2,Cc1nc(CN2Cc3nccn3CC(COCC3CC3)C2)cs1 (stereo not given),41.2%
3,NC(=O)c1cc(C2CCCN(C(=O)CCc3ccsc3)C2)n[nH]1 (stereo not given),56.6%
4,CCN1CCN(S(=O)(=O)N2CCc3ccccc3C2)[C@H]2CS(=O)(=O)C[C@H]21,-40.4%
5,O=C(c1ccc(C2CCCO2)s1)N1Cc2ccccc2C1 (stereo not given),-44.8%
6,COc1cc(CNCC2CNc3ccnn3C2)ccn1 (stereo not given),23.7%
7,O=C(C1CC(=O)N(C2CC2)C1)N1CCC(Oc2ccccc2Cl)CC1 (stereo not given),-6.88%
8,Cc1ccc(F)cc1-n1c(CN(C)S(C)(=O)=O)n[nH]c1=O,49.4%
9,Cc1cc(CN(C2CC2)C(C)C(C)C)no1 (stereo not given),-26.1%
10,COc1cc(NC(=O)NCC2CCCO2)cc(OC)c1OC (stereo not given),29.8%
11,O=C(CCC(=O)Nc1nnc(C2CCCCC2)s1)NCC1CCCO1 (stereo not given),18.4%
12,Cc1nc(C)n(CC2CCCN(c3ncnc4[nH]ccc34)C2)n1 (stereo not given),5.13%
13,CC(C)CN1CCc2[nH]cnc2C12CCN(C(=O)c1cccnc1)CC2,16.6%
14,CCc1c(C)sc2c1c(N)nc(=O)n2CCN(C)C,-14.2%
15,COCCCNC(=O)c1cc(C(C)C)nc(N2CCCC2)n1,-23.8%
16,CC(C)CCc1cc(C(=O)O)nc2[nH]c(=O)[nH]c(=O)c12,2.29%
17,CC(C)(C)NC(=O)CCn1ncc2c(Cl)cccc21,47.4%
18,CN1CCN(C2CCN(CC(O)c3ccccc3F)CC2)C1=O (stereo not given),17.065%
19,O=C(c1cnnn1-c1ccccc1)N1CCCC(c2ccn[nH]2)C1 (stereo not given),12.9%
20,O=C(NCCCNC(=O)C1CCC1)NCCn1cccc1,54.4%
21,CNC(=O)N1CCc2cc(C(=O)N(C)C)c(NCC3CC3)nc2CC1,-25%
22,Cc1nc(C(=O)N2CC(C)Sc3ccccc32)cs1 (stereo not given),56.8%

row,SMILES,INHIBITION
1,CCn1cc(CN2CCCN(C(=O)c3c(C)oc(C)c3C)CC2)cn1,15.6%
2,Cc1cncc(C2CCN(C(=O)CCc3ccnn3C)CC2)n1,6.32%
3,O=C(CCn1ccnc1)N1C[C@@H](O)[C@H](Oc2cccc(F)c2)C1,-31%
4,CC(C)NC(=O)C(c1ccccc1)N1CCn2c(nnc2C2CC2)C1 (stereo not given),50.4%
5,O=C(CCN1CCCCO1)N1CCC(CO)(Cc2ccccc2)CC1,-9.44%
6,N#Cc1cccc(CN(CC(=O)N2CCCC2)CC2CCCO2)c1 (stereo not given),-4.91%
7,CNC(=O)C(C)S(=O)(=O)Cc1csc(-c2cccs2)n1 (stereo not given),30.1%
8,Cc1nccc(-c2cccc(NCC(=O)N3CCOC(C)C3)c2)n1 (stereo not given),15.5%
9,O=C(c1ccncc1)N1CCCC2(CCN(c3cccnc3)C2=O)C1 (stereo not given),-7.7%
10,CC(C)C(C)n1nccc1NC(=O)Cn1cnc2ccccc21 (stereo not given),-8.99%
11,COCCCNC(=O)c1cc(-c2ccc(OC)cc2)nn1C,3.19%
12,c1cc2nccc(CC3CCCN(Cc4ncc[nH]4)CC3)c2cn1 (stereo not given),32.4%
13,CC(C)c1[nH]c2ncccc2c1CN1CCN(S(=O)(=O)N(C)C)CC1,-33.6%
14,CC(=O)N(Cc1ncc(C)o1)C1CCN(CCOc2ccccc2)C1 (stereo not given),8.31%
15,CNC(=O)CCS(=O)(=O)Cc1cc(Cl)c2c(c1)OCCO2,15.3%
16,CC(C)(C)c1ncc(S(C)(=O)=O)c(C2CCCNC2)n1 (stereo not given),25.3%
17,COc1cccc(-c2noc(C3CCN(Cc4ccc(C)cc4)C3)n2)c1 (stereo not given),66.4%
18,COc1cccc(-n2c(C)cc(C(=O)NCCCC(N)=O)c2C)c1,-5.25%
19,O=C(Cc1ccccc1F)NCCN1CCOCC1,68.4%
20,CC(C)CN1CCCC12CCN(c1nncs1)C2 (stereo not given),37.8%
21,Cc1ccc(OCCN(C)C(=O)NC(C)c2nncn2C)cc1 (stereo not given),21.5%
22,Cc1ccc(C(CNC(=O)NCc2ccccn2)N2CCOCC2)o1 (stereo not given),11.783%
